# Compounds with a hit are over-represented: about 12% of the library has one in this group of screens.
# Sfp PPTase inh – inhibitors of Bacillus subtilis Sfp phosphopantetheinyl transferase; Q9F4F7; Biochemical Sfp PPTase activity, qHTS; Potency, µM, for the others: largest response in the series, negative = inhibition, usual class: inhibitors; 310,000 tested, 3.5% active; AID 1490;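 also: the enzyme is Sfp with the accession as filed and its product quenches rhodamine fluorescence; 0% = enzyme reaction without inhibitor and -100% = no enzyme wells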
#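 After 15 min at room temperature with compound, 15 nM Sfp received 5 uM rhodamine-CoA plus 12.5 uM BHQ-2-ybbR (50 mM Hepes pH 7.6, 10 mM MgCl2). Rate came from the fluorescence difference over 30 min, ex 525/em 598 nm.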
# JMJD2A Tudor – JMJD2A Tudor domain (human) inhibition | O75164 | Potency, µM (doses to about 114 µM), inactives show at the highest dose activity change, negative = inhibition, actives largely listed as inhibitors | 390,000 tested, 4.4% active | AID 504339 | AlphaScreen JMJD2A-Tudor / H3K4me3 peptide binding; also: % is scaled to controls: 0 for no effect and ±100 for the full control effect; nearly all actives have a fitted effect of over 50% in size
# Target sequence (O75164 whole entry, looked up, the tested form may be a part): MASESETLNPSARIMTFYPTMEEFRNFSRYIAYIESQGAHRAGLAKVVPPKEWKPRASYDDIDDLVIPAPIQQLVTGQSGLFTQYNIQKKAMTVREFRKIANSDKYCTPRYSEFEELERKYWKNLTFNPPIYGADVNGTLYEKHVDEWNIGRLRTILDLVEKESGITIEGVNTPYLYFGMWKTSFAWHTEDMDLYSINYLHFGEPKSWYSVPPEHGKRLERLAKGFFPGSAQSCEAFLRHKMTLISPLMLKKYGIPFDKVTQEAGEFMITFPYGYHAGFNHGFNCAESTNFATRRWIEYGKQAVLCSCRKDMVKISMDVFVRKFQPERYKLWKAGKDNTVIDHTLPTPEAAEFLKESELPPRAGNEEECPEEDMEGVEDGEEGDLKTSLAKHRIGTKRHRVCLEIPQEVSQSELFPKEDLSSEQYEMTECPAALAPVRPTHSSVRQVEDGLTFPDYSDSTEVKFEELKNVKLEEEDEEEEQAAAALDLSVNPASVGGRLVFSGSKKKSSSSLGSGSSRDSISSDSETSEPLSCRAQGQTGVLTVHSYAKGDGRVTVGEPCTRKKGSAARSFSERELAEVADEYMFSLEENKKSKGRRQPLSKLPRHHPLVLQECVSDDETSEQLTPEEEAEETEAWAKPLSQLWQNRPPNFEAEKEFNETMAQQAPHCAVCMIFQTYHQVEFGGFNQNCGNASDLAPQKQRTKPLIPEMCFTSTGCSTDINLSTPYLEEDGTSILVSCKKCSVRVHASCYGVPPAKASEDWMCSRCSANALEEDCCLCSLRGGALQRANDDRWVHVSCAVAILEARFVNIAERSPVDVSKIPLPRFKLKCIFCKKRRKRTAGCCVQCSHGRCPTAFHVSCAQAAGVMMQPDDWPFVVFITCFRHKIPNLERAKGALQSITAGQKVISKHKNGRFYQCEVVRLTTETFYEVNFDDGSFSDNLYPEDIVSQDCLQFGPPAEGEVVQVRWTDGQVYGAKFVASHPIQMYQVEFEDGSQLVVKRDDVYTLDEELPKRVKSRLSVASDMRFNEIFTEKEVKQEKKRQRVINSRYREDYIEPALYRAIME
# G9a block – G9a (human) methyltransferase inhibition | 350,000 tested, 8.8% active | Potency, µM (series often up to 102 µM), for inactives: top-dose activity, negative = inhibition, usual class: inhibitors | G9a H3K9 monomethylation, AlphaScreen, 2 h | AID 504332; also: % is scaled to controls: 0 for no effect and ±100 for the full control effect; nearly all actives have a fitted effect of over 75% in size
#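 Quantitative HTS format: methyltransferase activity on a biotin-tagged H3K9 peptide is measured by AlphaScreen, using a rabbit anti-monomethyl-H3K9 antibody with streptavidin donor and anti-IgG acceptor beads. Final levels are 20 nM enzyme, 500 nM peptide, 20 uM SAM; 2 h RT.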
# HP1b binding inh – blocks HP1-beta chromodomain binding to methylated histone tails. AlphaScreen HP1-beta / biotin-H3K9me3 peptide binding. Potency, µM (series often up to 114 µM), inactives show top-dose activity change, negative = inhibition, usual class: inhibitors. 390,000 tested, 0.56% active. AID 540317; also: nearly all actives have a fitted effect of over 70% in size
#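 HP1-beta protein (50 nM final) preincubated 30 min at room temperature with biotinylated H3(1-18)K9me3 peptide (50 nM) in PBS pH 7.4, 0.01% Tween-20, then compound added for 30 min. AlphaScreen streptavidin donor/nickel chelate acceptor beads (10 ug/mL final), 30 min dark, luminescence read.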
# BAZ2B inh – inhibitors of human BAZ2B bromodomain. Q9UIF8. AlphaScreen BAZ2B-H3K14Ac peptide displacement. Potency, µM (series often up to 114 µM), for the others: top-dose activity change, negative = inhibition, hits mostly inhibitors. 360,000 tested, 4.4% active. AID 504333; also: % is scaled to controls: 0 for no effect and ±100 for the full control effect; nearly all actives have a fitted effect of over 60% in size
#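 Multi-concentration screen (max 110 uM) measuring displacement of acetylated histone H3 peptide from BAZ2B by AlphaScreen, using 50 nM protein, 50 nM peptide and 10 ug/mL streptavidin donor plus Ni-chelate acceptor beads.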
# Numbers without * were called inactive; ? = inconclusive; · = no result shown; [ ] = remark or other dose. Calls follow the shape of the dose curve; as a rule, active = well fitted curve in the direction sought with a large enough effect; inconclusive = small, poorly fitted or top-dose-only effect, or another doubt; inactive = no such curve, though single readings can be large; an effect the other way counts as inactive or inconclusive. Potency is read from the fitted curve at half-maximal effect.
SMILES,Sfp PPTase inh,JMJD2A Tudor,G9a block,HP1b binding inh,BAZ2B inh
CCCCN(CCCNC(=O)c1cc(Nc2ccc(OC)c(OC)c2)nc2ccccc12)c1ccccc1,·,?,-7%[59 µM],-22%,·
O=C(ONC(=O)C1C2C=CC(C2)C1C(=O)NOC(=O)c1ccccc1)c1ccccc1 (centres undefined),·,0.79µM*,·,52%,·
CCC(=O)Nc1ccc2oc(-c3ccccc3Br)nc2c1,11%,-4%,10%[59 µM],10%,·
CCOC(=O)c1sc2ccccc2c1S(=O)(=O)Nc1ccc(N(C)C)cc1,·,13µM*,8.9µM*,-25%,20µM*
O=C1Nc2ccccc2/C1=N\N=C\C1=C(N2CCOCC2)C(=C\c2ccccc2)/CC1,32µM*,·,?,·,7.1µM*
COc1ccc(-c2[nH]c(-c3ccc(F)cc3)nc2SCC(=O)NCc2ccco2)cc1OC,-11%,-23%,89µM*,31%,5%
O=C(COC(=O)c1ccccn1)NCc1ccc(Cl)cc1Cl,·,-23%,28µM*,17%,?
CC(C)c1nc(SCC(=O)Nc2ccc(C(=O)O)cc2)c2c3c(sc2n1)CCCC3,-6%,-21%,-22%,8%,-18%
O=C(c1ccc(-c2cccc([N+](=O)[O-])c2)o1)N1CCN(c2ccc([N+](=O)[O-])cc2)CC1,·,-13%,?,1%,4%
Cc1cccc(CNC(=O)c2ccc(Cn3c(SCc4ccccc4)nc4cccnc43)cc2)c1,·,-16%,-21%[59 µM],50%,3%
C/C(NC(=O)c1ccccc1F)=C1\C(=O)C[C@@H]2[C@H]1C2(C)C,2%,21%,17%,84%,4%
Cc1ccc(CNC(=O)Cn2c(=O)n(-c3ccccc3)c(=O)c3sccc32)cc1,?,-4%,16%,24%,1%
O=C(Cn1ncc2c([nH]c3ccccc32)c1=O)N1CCc2ccccc2C1,21%,-11%,0%[59 µM],6%,-10%
COc1ccc(NC(=O)N2c3ccccc3C(C)=CC2(C)C)cc1,7%,-24%[57.1 µM],?,-16%,-32%
O=C(CSc1ccc(-c2ccco2)nn1)NC1CCCCC1,25µM*,?,45µM*,0%,50µM*
O=C(COC(=O)c1cc(-c2cccs2)nc2ccccc12)c1ccc(F)cc1,·,42%,85%[59 µM],103%,47%
COc1ccccc1N1CCN(/N=C/c2cccc(OC)c2O)CC1,-8%,?,-3%,8%,?
CC(=O)OC[C@@]1(O)C[C@]23CCC4c5ccoc5CC[C@@]4(C)C2CCC1C3 (some centres undefined),20%,·,·,·,·
COc1cc(O)oc1C=Nc1ccc(Oc2ccccc2)cc1,-14%,?,45µM*,1%,?
Cc1c(C(=O)Nc2cccc(C(F)(F)F)c2)sc2nc3n(c(=O)c12)CCCC3,·,-14%,3.5µM*,43%,-1%
CC1CN(C(=O)Nc2ccc(F)cc2)C2(CCCCCC2)O1 (centres undefined),1%,-10%,3%,65%,1%
CC(C[N+](C)(C)C)OC(=O)C1(c2ccccc2)CCCC1 (centres undefined),5%,-7%,-39%[12.7 µM],5%,-32%
COc1ccc(O)c(/C=N/NC(=O)c2ccc(OCc3cccc(Br)c3)cc2)c1,-7%,35µM*,35%[2.33 µM],19%,?
O=C1NC(=O)N(Cc2ccccc2F)C1=O,?,-14%,22µM*,12%,-37%
CCOC(=O)c1ccc(-n2c(CCC(=O)O)ccc2-c2ccccc2)cc1O,·,-33%,18µM*,-24%,45µM*
SMILES,Sfp PPTase inh,JMJD2A Tudor,G9a block,HP1b binding inh,BAZ2B inh
CC(=O)Nc1ccc(OCC(O)Cn2cncn2)cc1 (centres undefined),19%,-1%,8%[2.33 µM],13%,10%
Cn1c(CC(=O)Nc2ccccc2)n[nH]c1=S,7%,5µM*,14%,25%,-12%
CCOc1ccccc1OCCOCCN1CCN(Cc2ccccc2)CC1,79µM*,0.79µM*,·,?,18µM*
Cc1cc(C)c2c(N=NN(C)C)[nH]nc2n1,0%,-6%,45µM*,31%,5%
COc1ccc(NC(=S)NCCN2CCOCC2)c(OC)c1,·,3%,·,18%,·
COc1ccc(N2CCN(c3nc(Cl)nc(Nc4ccc(F)cc4)n3)CC2)cc1,-4%,-11%,10µM*,30%,?
CCCCN1C(=O)Cc2c1nc(N)c1c(N)nc(N(CCC)CCC)c(C#N)c21,2%,-26%,40µM*,?,-34%
O=C1NC(c2ccccc2Cl)Nc2ccccc21 (centres undefined),8%,-30%,15%[59 µM],26%,-1%
O=C(CCCCl)NC(=S)Nc1ccc(N2CCOCC2)cc1,?,-19%,·,19%,-16%
COc1ccc(/C=C/C(=O)N2CCCc3ccccc32)cc1,79µM*,-9%,?,17%,-27%
O=C(O)CCC(=O)Nc1ccc2c(c1)Cc1cc(NC(=O)CCC(=O)O)ccc1-2,-8%,89µM*,39%[0.501 µM],3%,?
O=c1c2ccccc2nnn1Cc1ccccc1Cl,-13%,25%,74%,43%,0%
FC(F)(F)c1cccc(N2CCN(CC3CC4C=CC3C4)CC2)c1 (centres undefined),-25%,-28%,?,25%,?
Cc1cc(C(=O)O)ccc1N=Cc1c(O)ccc2ccccc12,-1%,?,2.5µM*,1%,-7%
COc1ccc(N2CCN(C(=O)CN(Cc3ccccc3)S(C)(=O)=O)CC2)cc1,-2%,-21%,50µM*,11%,-28%
CC(C)(C)OC(=O)CNC(=O)c1nc[nH]c1C(=O)N1CCN(C(=O)OC(C)(C)C)CC1,13%,-3%,79µM*,24%,-7%

# Assay outcomes (PubChem)
